Experimental data: PubChem BioAssay AID1159580 (chemical genetic matrix, 2015)
Where “and” joins values, the source holds several entries; their conditions need not be identical. Identical values can stand only once. In all, about 5,500 compounds went through this assay and about 2,000 (36%) were called active. Inconclusive results (about 18%) are left out. No stated cut-off is given here; in the data, active means normalized growth mostly below about 0.91 (no sharp cut-off); inconclusive means no clear call, values can overlap the other calls; inactive means mostly above about 0.92. The list shows a part of the results.

Experiment: chemical genetic growth profiling, strain panel (AID 1159580);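 further: tested at 20 µM; growth read once vehicle control cultures reached saturation at 30 °C; 1 = growth at the plate median or of vehicle wells; lower values mean less growth of the strain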
Details: S. cerevisiae deletion strains, growth OD

Measured: normalized growth

CCCCCCCCCCCCCCCC(=O)OC/C=C(C)/C=C/C=C(C)/C=C/C1=C(C)CCCC1(C)C
inactive: locus YAL013W, strain DEP1, hits give low values 0.994 | locus YAL021C, strain ccr4, hits give low values 1.04 | locus YAL026C, strain drs2, hits give low values 1.02 | locus YAL030W, strain snc1, hits give low values 1.03 | locus YBL061C, strain skt5, hits give low values 1.02 | locus YBR009C, strain hhf1, hits give low values 0.995 | locus YBR021W, strain FUR4, hits give low values 0.977 | locus YBR023C, strain chs3, hits give low values 1 | locus YBR171W, strain sec66, hits give low values 1.02 | locus YBR229C, strain ROT2, hits give low values 0.992 | locus YBR231C, strain swc5, hits give low values 0.931 | locus YBR279W, strain paf1, hits give low values 1.01 | locus YCL011C, strain gbp2, hits give low values 1 | locus YCL016C, strain dcc1, hits give low values 1 | locus YCL029C, strain bik1, hits give low values 0.999 | locus YCL069W, strain vba3, hits give low values 1.01 | locus YCR088W, strain abp1, hits give low values 1.02 | locus YDL005C, strain med2, hits give low values 1.03 | locus YDL035C, strain GPR1, hits give low values 0.978 | locus YDL040C, strain nat1, hits give low values 1.01 | locus YDL074C, strain BRE1, hits give low values 1 | locus YDL101C, strain DUN1, hits give low values 0.993 | locus YDL185W, strain tfp1, hits give low values 0.992 | locus YDL192W, strain arf1, hits give low values 0.994 | locus YDR001C, strain nth1, hits give low values 1.02 | locus YDR069C, strain doa4, hits give low values 1 | locus YDR101C, strain arx1, hits give low values 1.02 | locus YDR137W, strain rgp1, hits give low values 1.03 | locus YDR150W, strain NUM1, hits give low values 1 | locus YDR159W, strain sac3, hits give low values 0.963 | locus YDR162C, strain NBP2, hits give low values 0.973 | locus YDR195W, strain ref2 1.04 | locus YDR297W, strain sur2, hits give low values 1.03 | locus YDR318W, strain mcm21, hits give low values 0.999 | locus YDR334W, strain swr1, hits give low values 1.03 | locus YDR335W, strain msn5, hits give low values 1.04 | locus YDR388W, hits give low values 1.02 | locus YDR392W, strain spt3, hits give low values 1.05 | locus YDR502C, strain sam2, hits give low values 0.994 | locus YEL003W, strain gim4, hits give low values 1.01 | locus YEL037C, strain rad23, hits give low values 1.02 | locus YEL061C, strain CIN8 (second series), hits give low values 1.02 | locus YEL061C, strain CIN8, hits give low values 0.993 | locus YER015W, strain faa2, hits give low values 1.02 | locus YER016W, strain bim1, hits give low values 1.02 | locus YER110C, hits give low values 0.985 | locus YER111C, strain swi4, hits give low values 1.02 | locus YER155C, strain BEM2 (second series), hits give low values 1.03 | locus YER155C, strain BEM2, hits give low values 0.998 | locus YER167W, strain BCK2, hits give low values 0.989 | locus YFR010W, strain ubp6, hits give low values 1.03 | locus YGL078C, strain dbp3, hits give low values 0.993 | locus YGL086W, strain mad1, hits give low values 1.01 | locus YGL167C, strain pmr1, hits give low values 1.02 | locus YGL173C, strain kem1, hits give low values 1.01 | locus YGL227W, strain vid30, hits give low values 1.01 | locus YGL240W, strain doc1, hits give low values 1.03 | locus YGL248W, strain PDE1, hits give low values 1 | locus YGL253W, strain hxk2, hits give low values 0.976 | locus YGR135W, strain pre9, hits give low values 0.929 | locus YGR252W, strain gcn5, hits give low values 1.04 | locus YHR013C, strain ard1, hits give low values 1.05 | locus YHR027C, strain rpn1, hits give low values 0.969 | locus YHR030C, strain SLT2, hits give low values 0.995 and 0.963 | locus YHR079C, strain IRE1 (second series), hits give low values 1.01 | locus YHR079C, strain IRE1, hits give low values 0.925 | locus YHR094C, strain hxt1, hits give low values 0.983 | locus YHR129C, strain ARP1, hits give low values 0.999 | locus YHR142W, strain chs7, hits give low values 1.01 | locus YHR200W, strain rpn10, hits give low values 0.998 | locus YIL066C, strain RNR3, hits give low values 0.987 | locus YIL073C, strain SPO22, hits give low values 0.879 | locus YIL125W, strain kgd1, hits give low values 0.992 | locus YIR030C, strain dcg1, hits give low values 0.989 | locus YJL092W, strain hpr5, hits give low values 1.02 | locus YJL095W, strain BCK1 (second series), hits give low values 1.03 | locus YJL095W, strain BCK1, hits give low values 0.995 and 0.989 | locus YJL115W, strain asf1, hits give low values 1.02 | locus YJL129C, strain trk1, hits give low values 1.04 | locus YJL134W, strain LCB3, hits give low values 0.991 | locus YJL154C, strain vps35, hits give low values 1.02 | locus YJL164C, strain tpk1, hits give low values 0.996 | locus YJL166W, strain qcr8, hits give low values 1.04 | locus YJL168C, strain set2, hits give low values 0.994 | locus YJL187C, strain SWE1 (second series), hits give low values 1.01 | locus YJL187C, strain SWE1, hits give low values 1.03 | locus YJR043C, strain POL32, hits give low values 0.995 | locus YJR066W, strain TOR1, hits give low values 0.901 | locus YKL009W, strain mrt4, hits give low values 0.993 | locus YKL068W, hits give low values 0.985 | locus YKL085W, strain MDH1 (second series), hits give low values 0.985 | locus YKL085W, strain MDH1, hits give low values 0.985 | locus YKL160W, strain elf1, hits give low values 1.02 | locus YKL190W, strain CNB1, hits give low values 0.998 | locus YKR001C, strain vps1, hits give low values 0.991 | locus YKR026C, strain gcn3, hits give low values 1.03 | locus YKR091W, strain srl3, hits give low values 1.01 | locus YLL001W, strain dnm1, hits give low values 1.01 | locus YLL026W, hits give low values 0.975 | locus YLL041C, strain sdh2, hits give low values 1.02 | locus YLR027C, strain aat2, hits give low values 1.01 | locus YLR039C, strain RIC1, hits give low values 1 | locus YLR058C, strain SHM2, hits give low values 0.988 | locus YLR102C, strain apc9, hits give low values 0.993 | locus YLR113W, strain HOG1, hits give low values 0.99 | locus YLR221C, strain rsa3, hits give low values 0.98 | locus YLR258W, strain gsy2, hits give low values 1 | locus YLR262C, strain YPT6 (second series), hits give low values 1.01 | locus YLR262C, strain YPT6, hits give low values 1.04 | locus YLR268W, strain sec22, hits give low values 0.996 | locus YLR320W, strain mms22, hits give low values 1 | locus YLR330W, strain CHS5, hits give low values 0.993 | locus YLR342W, strain FKS1 (second series), hits give low values 0.993 | locus YLR342W, strain FKS1, hits give low values 1.02 | locus YLR357W, strain rsc2, hits give low values 0.994 | locus YLR370C, strain arc18, hits give low values 1.02 | locus YLR371W, strain rom2, hits give low values 1 | locus YLR384C, strain iki3, hits give low values 1.02 | locus YLR418C, strain cdc73, hits give low values 0.922 | locus YML016C, strain PPZ1, hits give low values 0.994 | locus YML032C, strain rad52, hits give low values 1.01 | locus YML120C, strain ndi1, hits give low values 1.05 | locus YML124C, strain tub3, hits give low values 0.993 | locus YMR058W, strain fet3, hits give low values 0.999 | locus YMR078C, strain ctf18, hits give low values 0.996 | locus YMR125W, strain sto1, hits give low values 1.01 | locus YMR129W, hits give low values 1.01 | locus YMR205C, strain PFK2, hits give low values 1.01 | locus YMR223W, strain ubp8, hits give low values 0.959 | locus YMR231W, strain pep5, hits give low values 1.02 | locus YMR263W, strain SAP30, hits give low values 1 | locus YMR307W, strain GAS1, hits give low values 1 | locus YNL067W, strain RPL9B, hits give low values 1.02 | locus YNL071W, strain lat1, hits give low values 0.97 | locus YNL153C, strain GIM3, hits give low values 1.04 | locus YNL183C, strain NPR1, hits give low values 0.967 | locus YNL209W, strain ssb2, hits give low values 0.991 | locus YNL233W, strain BNI4, hits give low values 0.994 | locus YNL248C, strain rpa49, hits give low values 1.05 | locus YNL250W, strain rad50, hits give low values 1.01 | locus YNL271C, strain bni1, hits give low values 0.995 | locus YNL298W, strain CLA4, hits give low values 1 | locus YNL307C, strain MCK1, hits give low values 0.989 | locus YNL322C, strain KRE1 (second series), hits give low values 1.04 | locus YNR049C, strain mso1, hits give low values 1.02 | locus YNR052C, strain pop2, hits give low values 0.998 | locus YOL012C, strain htz1 0.785 | locus YOL147C, strain pex11, hits give low values 0.991 | locus YOR001W, strain rrp6, hits give low values 1.05 | locus YOR061W, strain CKA2, hits give low values 0.99 | locus YOR069W, strain VPS5, hits give low values 0.992 | locus YOR070C, strain gyp1, hits give low values 1.01 | locus YOR080W, strain dia2, hits give low values 1.02 | locus YOR083W, strain WHI5, hits give low values 0.984 | locus YOR106W, strain vam3, hits give low values 0.962 | locus YOR136W, strain idh2, hits give low values 1 | locus YOR144C, strain elg1, hits give low values 0.99 | locus YOR184W, strain ser1, hits give low values 0.991 | locus YOR231W, strain MKK1, hits give low values 0.974 | locus YOR265W, strain rbl2, hits give low values 1.02 | locus YOR270C, strain vph1, hits give low values 1.05 | locus YOR290C, strain snf2, hits give low values 1.03 | locus YOR316C, strain cot1, hits give low values 0.992 | locus YPL051W, strain arl3, hits give low values 1.02 | locus YPL078C, strain atp4, hits give low values 1.01 | locus YPL106C, strain sse1, hits give low values 1.07 | locus YPL240C, strain hsp82, hits give low values 1.01 | locus YPL256C, strain CLN2, hits give low values 0.916 | locus YPR119W, strain clb2, hits give low values 0.998 | locus YPR141C, strain kar3, hits give low values 0.983 | locus YPR163C, strain tif3, hits give low values 1 | locus YPR167C, strain met16, hits give low values 0.992 | strain wtn01, hits give low values 0.972
